Source: PubChem (National Center for Advancing Translational Sciences (NCATS))
hNpr1 antagonist = Natriuretic polypeptide receptor (hNpr1) antagonism - Primary qHTS. 76,000 compounds, 1.6% hits. Potency, µM (highest dose often 46.3 µM), most hits filed as inhibitors. HEK293 hNpr1 GloSensor cGMP, ANP-stimulated luminescence; also: nearly all actives have a fitted effect of over 60% in size
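Compound pre-incubated 30 min at room temperature on GloSensor-loaded HEK293 cells stably carrying hNpr1 and the pGS-40F cGMP biosensor. Stimulation uses hNppA at 0.1 nM final; luminescence is taken at baseline and 20 min post-agonist.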
Luciferase inh = Firefly luciferase inhibition profiling of diverse chemical library using quantitative high-throughput screening; AID 1347043, 2019; Potency, µM (series often up to 115 µM), most hits filed as inhibitors; purified P. pyralis luciferase, luminescence, biochemical; 76,000 compounds, 2.5% hits; active = well fitted curve in the direction sought with a large enough effect; inconclusive = small, poorly fitted or top-dose-only effect, or another doubt; inactive = no such curve, though single readings can be large; an effect the other way counts as inactive or inconclusive; also: nearly all actives have a fitted effect of over 65% in size
Target sequence (P08659 whole entry, looked up): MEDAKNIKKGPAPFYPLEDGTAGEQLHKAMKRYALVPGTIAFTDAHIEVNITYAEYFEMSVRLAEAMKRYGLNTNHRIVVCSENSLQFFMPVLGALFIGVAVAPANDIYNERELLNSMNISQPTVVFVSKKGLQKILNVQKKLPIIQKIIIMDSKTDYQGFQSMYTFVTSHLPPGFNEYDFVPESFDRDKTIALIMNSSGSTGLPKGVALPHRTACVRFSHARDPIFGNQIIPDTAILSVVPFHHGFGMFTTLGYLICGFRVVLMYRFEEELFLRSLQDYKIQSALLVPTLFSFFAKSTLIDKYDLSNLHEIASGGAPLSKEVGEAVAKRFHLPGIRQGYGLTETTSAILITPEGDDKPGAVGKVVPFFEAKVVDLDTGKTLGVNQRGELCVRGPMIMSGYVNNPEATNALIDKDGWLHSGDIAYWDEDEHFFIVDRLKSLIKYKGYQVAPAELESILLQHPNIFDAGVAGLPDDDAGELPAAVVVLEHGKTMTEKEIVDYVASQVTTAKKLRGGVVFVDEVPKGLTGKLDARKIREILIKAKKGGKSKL
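Purified 10nM P. pyralis luciferase with 10uM D-luciferin and 10uM ATP in 50mM Tris acetate pH 7.5, 10mM Mg acetate, 0.01% Tween-20, 0.05% BSA. qHTS titration; luminescence read by CCD imager.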
3T3 cytotox = Cytotoxic Profiling in NIH 3T3 Cell Line of Diverse Libraries Using Quantitative High-Throughput Screening | Potency, µM (highest dose often 96.7 µM), actives largely listed as inhibitors | NIH 3T3 viability, CellTiter-Glo ATP luminescence, 48-72 h | 94,000 compounds, 4.3% hits; active = well fitted curve in the direction sought with a large enough effect; inconclusive = small, poorly fitted or top-dose-only effect, or another doubt; inactive = no such curve, though single readings can be large; an effect the other way counts as inactive or inconclusive; also: nearly all actives have a fitted effect of over 55% in size
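Cells were seeded at 400 per well, treated with pin-transferred compound, and kept 48 or 72 hr at 37 °C before CellTiter-Glo addition and luminescence imaging of cellular ATP.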
HEK cytotox = Cytotoxic Profiling in HEK 293 Cell Line of Diverse Libraries Using Quantitative High-Throughput Screening | HEK 293 viability, ATP luminescence (CellTiter-Glo), 48-72 h | 94,000 compounds, 6.6% hits | AID 1345083, 2018 | Potency, µM (series often up to 115 µM), hits mostly inhibitors; active = well fitted curve in the direction sought with a large enough effect; inconclusive = small, poorly fitted or top-dose-only effect, or another doubt; inactive = no such curve, though single readings can be large; an effect the other way counts as inactive or inconclusive; also: nearly all actives have a fitted effect of over 60% in size
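Viability of HEK 293 cells, plated at 250 cells/well, was judged by cellular ATP after compound treatment for 48 or 72 hr. Luminescence was imaged 10 min after CellTiter-Glo addition at room temperature.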
Npr1 antag conf = Natriuretic polypeptide receptor (hNpr1) antagonism - Confirmation; shares compounds with hNpr1 antagonist; HEK293 hNpr1 cGMP GloSensor luminescence, ANP-stimulated; Potency, µM (doses to about 57.6 µM), most hits filed as inhibitors; 1,400 compounds, 76% hits; AID 1347044, 2019; also: nearly all actives have a fitted effect of over 70% in size
NPR2 antag = Natriuretic polypeptide receptor (hNpr2) antagonism - Subtype selectivity assay; shares compounds with hNpr1 antagonist; AID 1347046, 2019; 1,400 compounds, 67% hits; HEK293 hNpr2 GloSensor cGMP luminescence, CNP-stimulated; Potency, µM (doses to about 57.6 µM), most hits filed as inhibitors; also: nearly all actives have a fitted effect of over 70% in size
FLuc counter = Natriuretic polypeptide receptor (hNpr1) antagonism - Confirmation firefly luciferase (FLuc) inhibition counterscreen. shares compounds with hNpr1 antagonist. 1,400 compounds, 0.7% hits. AID 1347047, 2019. Potency, µM (highest dose often 57.6 µM), actives largely listed as inhibitors. purified FLuc enzyme, luminescence, Km substrate; active = well fitted curve in the direction sought with a large enough effect; inconclusive = small, poorly fitted or top-dose-only effect, or another doubt; inactive = no such curve, though single readings can be large; an effect the other way counts as inactive or inconclusive
GloSensor ctrl = Natriuretic polypeptide receptor (hNpr1) antagonism - Counterscreen GloSensor control cell line. shares compounds with hNpr1 antagonist. HEK293 GloSensor cGMP, SNP-stimulated, luminescence. Potency, µM (titrated, usually from 57.6 µM), most hits filed as inhibitors. 1,400 compounds, 69% hits. AID 1347051, 2019; also: nearly all actives have a fitted effect of over 70% in size
Of the large screens only hits and unclear results are named; the others gave an inactive call (follow-up assays come after a bar, where shown). Rows were chosen to be rich in hits. Some 11% of all compounds tested hit in one or more screens of this group. Unless noted, calls follow the shape of the full dose curve.

Cn1c(=O)[nH]cc(CC(=O)N2CCOCC(O)C2)c1=O (stereo not drawn)	none
C=CCN(C)C(=O)[C@@H]1Cc2c[nH]c3cccc(c23)[C@H](CC(C)C)N1	3T3 cytotox inconclusive, HEK cytotox inconclusive
COc1cc(Cl)ccc1C(=O)N1CCN(C(=O)c2nnn3c2COC(c2ccccc2)C3)CC1 (stereo not drawn)	hNpr1 antagonist inconclusive, 3T3 cytotox inconclusive, HEK cytotox inconclusive | Npr1 antag conf 21.7µM | NPR2 antag inconclusive | FLuc counter inactive | GloSensor ctrl 30.6µM
CC(C)c1ccc(CC(=O)N2CCCc3ncc(C(=O)Nc4cccnc4)cc32)cc1	hNpr1 antagonist 1.4µM, 3T3 cytotox 2.8µM, HEK cytotox 8.9µM | Npr1 antag conf 3.5µM | NPR2 antag 6.3µM | FLuc counter inactive | GloSensor ctrl 5µM
CC1=C[C@@H](CNC(=O)CCC(=O)O)[C@H](C(C)C)C[C@H]1Cc1nc2ccccc2[nH]1	3T3 cytotox inconclusive
CCN(CC)C(=O)c1cc2c(s1)CCC(C(=O)Nc1ccc(OC)c(F)c1)C2 (stereo not drawn)	hNpr1 antagonist 12.6µM, 3T3 cytotox inconclusive, HEK cytotox inconclusive | Npr1 antag conf 24.3µM | NPR2 antag 21.7µM | FLuc counter inactive | GloSensor ctrl 24.3µM
O=C(Nc1ccc(F)cc1)c1c[nH]c2cccnc12	3T3 cytotox inconclusive, HEK cytotox inconclusive (no result: hNpr1 antagonist, Luciferase inh) | Npr1 antag conf inconclusive | NPR2 antag inconclusive | FLuc counter 4.4µM | GloSensor ctrl 22µM
Cn1cnnc1CC1CCNC1 (stereo not drawn)	none
Cc1ccc(-c2noc(-c3nc(-c4cccnc4)no3)n2)cc1	none
CCc1nc2c(c(-c3ccc(O)cc3)n1)CCN(Cc1ccc(OC(F)(F)F)cc1)CC2	3T3 cytotox inconclusive, HEK cytotox inconclusive
Cn1c(C(=O)Nc2ccc(N3CCOCC3)cc2)cc2c1CCN(Cc1ccccc1)C2	none
COc1ccc(-c2cc(N3CCCC(NC(=O)c4ccc(C)c(F)c4)C3)n[nH]2)cc1 (stereo not drawn)	3T3 cytotox inconclusive, HEK cytotox inconclusive
Fc1ccc(-c2cnc([C@@H]3COCCN3Cc3c[nH]c4ccccc34)[nH]2)c(F)c1	hNpr1 antagonist 25µM, 3T3 cytotox inconclusive, HEK cytotox 79µM | Npr1 antag conf 35µM | NPR2 antag 44µM | FLuc counter inactive | GloSensor ctrl 40µM
CC(C)c1ccc(CC(=O)N2CCCc3ncc(C(=O)Nc4cccc(Cl)c4)cc32)cc1	hNpr1 antagonist 11µM, 3T3 cytotox inconclusive, HEK cytotox 25µM | Npr1 antag conf 15µM | NPR2 antag 17µM | FLuc counter inactive | GloSensor ctrl 22µM
Cc1cn2nnc(C(=O)NCc3ccc(C(C)C)cc3)c2c(=O)[nH]1	hNpr1 antagonist inconclusive, 3T3 cytotox inconclusive, HEK cytotox inconclusive | Npr1 antag conf 27µM | NPR2 antag inconclusive | FLuc counter inactive | GloSensor ctrl 24µM
CCn1ccc(C(=O)NC2CCN(c3cc(-c4ccccc4)[nH]n3)CC2)n1	Luciferase inh inconclusive, 3T3 cytotox inconclusive
COc1ccc(-c2noc(CC3CCN(C(=O)c4ccc(C)nc4)CC3)n2)cc1	hNpr1 antagonist 7.1µM, 3T3 cytotox inconclusive, HEK cytotox inconclusive | Npr1 antag conf 5.4µM | NPR2 antag 6.9µM | FLuc counter inactive | GloSensor ctrl 5.4µM
